# Measured values from PubChem BioAssay AID588852 (The Scripps Research Institute Molecular Screening Center, 2011).
# Out of some 360,000 compounds screened, about 4,600 (1.3%) were called active.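 The calls were made as follows: active = percent inhibition above its own plate's cutoff, namely the mean of that plate's compound wells plus 3 SD; inactive = the rest.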 This excerpt belongs to a sample that is enriched for actives.
# Biological target: Muscarinic acetylcholine receptor M1 (Homo sapiens) (UniProt P11229)
# Assay: CHRM1 blockers of acetylcholine calcium response – CHO-K1 cells, Fluo-8 calcium fluorescence, 1536-well, primary screen (AID 588852);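 also: peak over basal fluorescence ratio during 140 s after agonist addition; 0% = ACh EC80 plus DMSO and 100% = DMSO alone without agonist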
# Settings: CHO-K1 hM1, Fluo-8 calcium fluorescence, ACh EC80 antagonist; at 3 µM; active compounds read high
# Sequence of Muscarinic acetylcholine receptor M1 (Homo sapiens) (P11229 whole entry, looked up): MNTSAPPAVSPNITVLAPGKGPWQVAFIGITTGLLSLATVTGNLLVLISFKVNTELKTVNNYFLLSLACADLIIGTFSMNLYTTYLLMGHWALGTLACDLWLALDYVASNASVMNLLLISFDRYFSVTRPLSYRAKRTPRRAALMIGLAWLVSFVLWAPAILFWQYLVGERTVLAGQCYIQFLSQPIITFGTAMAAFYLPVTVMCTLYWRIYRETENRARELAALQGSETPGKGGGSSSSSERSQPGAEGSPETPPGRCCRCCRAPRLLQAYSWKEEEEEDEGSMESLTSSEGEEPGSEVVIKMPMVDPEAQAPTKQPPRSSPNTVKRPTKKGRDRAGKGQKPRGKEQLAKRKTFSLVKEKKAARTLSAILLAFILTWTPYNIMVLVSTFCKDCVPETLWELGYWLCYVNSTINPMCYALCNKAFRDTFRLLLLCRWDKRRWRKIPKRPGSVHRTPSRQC
row,SMILES,inhibition
1,CC(=O)N1c2ccc(S(=O)(=O)N3CCCC(C(=O)Nc4ccc(C)cc4C)C3)cc2CC1C (centres undefined),-10.3% (inactive)
2,CC1(Cc2ccccc2C#N)C(=O)Nc2ccc(-c3ccc4[nH]ccc4c3)cc21 (centres undefined),8.72% (inactive)
3,CCc1nc2c(OCc3ccc(F)c(F)c3)cccn2c1N(C)C(=O)c1ccco1,-7.6% (inactive)
4,COc1ccc(NC(=O)c2cc(-c3cc(OC)c(OC)c(OC)c3)nc3ccccc23)c(OC)c1,-10.6% (inactive)
5,COc1ccc(/C=C2\SC(=S)N(CCC(=O)N3CCOCC3)C2=O)cc1OC,-11% (inactive)
6,CCOc1ccc(CN2CCN(Cc3ccc(C)o3)CC2CCO)cc1 (centres undefined),0.92% (inactive)
7,Cc1cc2c(cc1C)N1C(=O)c3cc4ccccc4cc3NC(=O)C1C(=O)N2 (centres undefined),-27% (inactive)
8,CC(C)(C)NC(=O)COc1ccc(CNc2ccc3[nH]c(=O)[nH]c3c2)cc1,-1.62% (inactive)
9,CCN(CC)S(=O)(=O)c1ccc(N(C)Cc2ccc(C(F)(F)F)cc2)nc1,61.2% (active)
10,Cc1cc(C)cc(NC(=O)C(c2ccccc2)N2CCN(CC(=O)N3CCCC3)CC2)c1 (centres undefined),3.45% (inactive)
11,CCCCCn1c(=O)[nH]c2cc(C(=O)NCCCN3CCCCC3C)ccc2c1=O (centres undefined),27.5% (active)
12,COCCn1c(SCC(=O)Nc2cc(OC)ccc2OC)nc2c(c1=O)SC(C)C2 (centres undefined),-11.7% (inactive)
13,c1ccc(Cc2c(-c3ccco3)nc3c4ccccc4ccn23)cc1,-25.9% (inactive)
14,Clc1cccc(Cc2c(-c3cccc(Cl)c3)nc3ccc(Cl)cn23)c1,-29.8% (inactive)
15,O=C(NCc1ccccc1CN1CCCC1)C1CCN(S(=O)(=O)c2ccc(Cl)cc2)CC1,35.7% (active)
16,COc1ccccc1OCCCCCCN1CCN(C)CC1,-0.37% (inactive)
17,O=S(=O)(Cc1nnnn1-c1ccc(Br)cc1)c1ccc(F)cc1,-2.5% (inactive)
18,Cc1c(C)n(Cc2ccc(Cl)cc2)c2ccc(C(=O)NCCCN3CCOCC3)cc12,12.4% (inactive)
19,Nc1nc2c(ncn2[C@@H]2O[C@H](CNCc3ccc(OCCCN4CCOCC4)cc3)[C@@H](O)[C@H]2O)c(=O)[nH]1,-12.3% (inactive)
20,CCc1ccccc1NC(=O)NCCN1CCCCC1,-20.3% (inactive)
21,CCN(CC)CCCC(C)n1c2nc(=O)[nH]c(=O)c-2nc2cc(Cl)ccc21 (centres undefined),49.8% (active)
22,O=C(CNS(=O)(=O)c1ccc2ccccc2c1)Nc1ccc(F)c(F)c1F,-2.2% (inactive)
23,CN1CCN(S(=O)(=O)c2cccc(C(=O)N3CCc4ccccc43)c2)CC1,6.81% (inactive)

row,SMILES,inhibition
1,Nc1cc(C(F)(F)F)ccc1N1CCOCC1,3.72% (inactive)
2,CC(=O)N1CCOc2ccc(S(=O)(=O)N3CCC(C(=O)Nc4ccccc4F)CC3)cc21,-13.2% (inactive)
3,Cc1cc(C)n(CC(=O)Nc2ccc([N+](=O)[O-])cc2)n1,-1.63% (inactive)
4,COc1ccc(-c2cc(C(=O)N(C)Cc3ccc(OC)c(OC)c3OC)c3ccccc3n2)cc1OC,41.5% (active)
5,Cc1ccc(-c2nc(C#N)c(NCCCn3ccnc3)o2)cc1,-17.5% (inactive)
6,COc1ccc(CCNC(=O)COC(=O)Cc2cc(OC)c(OC)c(OC)c2)cc1,-5.89% (inactive)
7,COc1ccc(/C=C/C(=O)c2c(O)cc(OC)cc2OC)cc1,4.93% (inactive)
8,COc1ccc(NC(=O)/C(N=Nc2cccc(S(=O)(=O)Nc3ccc(SC(F)F)cc3)c2)=C(\C)O)cc1,-7.35% (inactive)
9,CC(=O)c1cccc(NC(=S)N2CCN(S(C)(=O)=O)CC2)c1,-7.9% (inactive)
10,CCOC(=O)c1cc(-c2nnc(-c3cc(OC)c(OC)c(OC)c3)o2)c(C)nc1C,-32.2% (inactive)
11,O=[N+]([O-])c1ccc(CN2CC(N3CCC(c4ccccc4)CC3)CS2(=O)=O)cc1 (centres undefined),7.07% (inactive)
12,CCOC(=O)N1CCN(C(=O)c2ccc3c(=O)n(CCc4ccc(OC)c(OC)c4)c(=O)[nH]c3c2)CC1,62.3% (active)
13,COc1cc(OC)cc(C(=O)NNC(=O)CNC(=O)c2ccc(Br)o2)c1,15.6% (inactive)
14,COC(=O)C1=C(C)NC2=C(C(=O)c3ccccc32)C1c1ccc(-c2ccc(C(=O)O)cc2)o1 (centres undefined),32.9% (active)
15,CSc1ncccc1C(=O)NCC(c1ccco1)N1CCCCC1 (centres undefined),34.8% (active)
16,Cc1ccc(CN2CC(N3CCC(Cc4ccccc4)CC3)CS2(=O)=O)cc1 (centres undefined),-11.4% (inactive)
17,CC1CCCC(C)N1C(=O)COC(=O)COc1ccccc1C#N (centres undefined),-15.1% (inactive)
18,O=C(COC(=O)c1cc(S(=O)(=O)N2CCOCC2)ccc1F)NC1CC1,-2.77% (inactive)
19,C[C@@H]1CN([C@@H](C)CO)C(=O)c2cc(Br)cnc2O[C@H]1CN(C)Cc1ccc(-c2ccccc2)cc1,-3.44% (inactive)
20,CN(C)CCCO/N=C(\c1ccccc1)c1ccncc1,34.6% (active)
21,CC(C)(C)n1nnnc1C(c1cccs1)N(Cc1cccnc1)CC1CCCO1 (centres undefined),79.4% (active)
22,Nn1c(SCC(=O)Nc2nccs2)nncc1=O,11.7% (inactive)
23,Cc1cc2cc3c(cc2nc1SCC(=O)Nc1c(C)cccc1C)CCC3,-12.5% (inactive)

row,SMILES,inhibition
1,CN(C)C(=O)c1cccc(-c2cnc3c(NC=O)cc(-c4ccc(F)cc4)cn23)c1,-4.58% (inactive)
2,COc1cccc(CNC(C)C(=O)Nc2ccc(S(=O)(=O)N3CCCC3)cc2)c1 (centres undefined),39.5% (active)
3,O=C1C2C3C=CC(C3)C2C(=O)N1c1ncc([N+](=O)[O-])s1 (centres undefined),-4.85% (inactive)
4,CCOc1ccc(CCNC(=O)C2=C(C)C(=O)OC23CCC(C)CC3)cc1OCC (centres undefined),-7.29% (inactive)
5,c1ccc(Cc2cc[n+](Cc3ccccc3)cc2)cc1,37.1% (active)
6,CCCCCC(O)(CCN1CCCCC1)c1ccccc1 (centres undefined),99.8% (active)
7,Cc1cc2cc(CNC(=O)c3ccc(S(=O)(=O)N4CCOCC4)cc3)ccc2[nH]1,59.4% (active)
8,CC(=NNC(=O)c1ccc2nc[nH]c2c1)c1ccc(Br)cc1,35.2% (active)
9,COC(=O)c1ccc2c(c1)S(=O)(=O)NC(=NCCCN1CCOCC1)S2,-10.8% (inactive)
10,COc1cc(C(=S)N2CCOCC2)ccc1O,0.12% (inactive)
11,COC(=O)c1ccc(NC(=O)CSc2nnc(C3CC3)n2C)cc1,-9.89% (inactive)
12,Fc1cccc(Cc2c(-c3cccc(Cl)c3)nc3ccc(Br)cn23)c1,-20.5% (inactive)
13,COc1ccccc1C(=O)NN1C(=O)C2C3C=CC(O3)C2C1=O (centres undefined),1.11% (inactive)
14,CC(=O)n1cc([C@@H]2C=C(C(=O)N3CCN(Cc4ccc5c(c4)OCO5)CC3)O[C@H](OCc3ccc(CO)cc3)C2)c2ccccc21,15.6% (inactive)
15,Cc1ccc(S(=O)(=O)N2CCN(c3ncnc4ccccc34)CC2)cc1,35.8% (active)
16,Cn1c(-c2ccc(C(F)(F)F)cc2)cc2onc(-c3ccccc3)c2c1=O,2.31% (inactive)
17,Nc1nc2cc(Cl)ccc2n1N,-2.44% (inactive)
18,CC(Sc1sc(=S)sc1SC(C)C(=O)O)C(=O)O (centres undefined),1.12% (inactive)
19,CC1CN(C(=O)c2ccc3c(c2)OCO3)OC(c2ccccc2)O1 (centres undefined),1.63% (inactive)
20,O=C(NCCCn1ccnc1)c1cc2c(s1)CCCC2,-5.2% (inactive)
21,Cc1cc(OCC(=O)NC2CCN(C)CC2)ccc1[N+](=O)[O-],-1.71% (inactive)
22,Cn1nccc1NS(=O)(=O)c1ccc(F)cc1,-14.9% (inactive)
23,Cc1cc(C)cc(OCC(=O)Nc2ccc(S(=O)(=O)Nc3ccccn3)cc2)c1,-5.97% (inactive)

row,SMILES,inhibition
1,COc1ccccc1N(C)S(=O)(=O)c1ccc(C(=O)N2CCC(C(N)=O)CC2)cc1,-7.95% (inactive)
2,COc1ccc(-c2cc(C(=O)N(C)Cc3ccccc3)c3ccccc3n2)cc1,41% (active)
3,COc1ccc(-c2cc(NC(C)=O)c3ncc(-c4cc(OC)c(OC)c(OC)c4)n3c2)cn1,-10.3% (inactive)
4,CCN(CC(=O)N1CCCC1)S(=O)(=O)c1ccc(F)cc1,-13% (inactive)
5,C/C(=N\NC(=S)NCc1ccccc1)C1CCCCC1,-9.74% (inactive)
6,COc1ccc(C(c2nnnn2C2CCCCC2)N2CCN(c3ccccc3F)CC2)cc1 (centres undefined),-2.28% (inactive)
7,CCC(=O)Nc1cc(C(F)(F)F)ccc1N1CCCC1,3.67% (inactive)
8,Cc1cc(Br)cn2c(Cc3cccc(F)c3)c(-c3cccc(Br)c3)nc12,-3.87% (inactive)
9,CCOc1ccc(C(=O)Nc2ccc(S(=O)(=O)Nc3cc(C)on3)cc2)cc1,0.49% (inactive)
10,COc1ccccc1C(CNC(=O)c1cccc(NS(=O)(=O)c2ccc(Br)cc2)c1)N(C)C (centres undefined),99.2% (active)
11,CCc1nc2c(=O)[nH]cnc2o1,-5.65% (inactive)
12,CN(C)CCOCCOc1ccc(Cl)c2ccccc12,-1.32% (inactive)
13,O=C(Nc1cccc(Cl)c1)c1cc([N+](=O)[O-])ccc1N1CCN(CCO)CC1,-7.1% (inactive)
14,COc1ccc(C)cc1NC(=S)Nc1ccccc1SC,-4.63% (inactive)
15,CN(CC(=O)Nc1ccc(Cl)c(C(F)(F)F)c1)C(=O)CCC(=O)c1ccccc1,10.7% (inactive)
16,O=C(CN1CCCCCC1)Nc1ccc(S(=O)(=O)N2CCCCC2)cc1,33.1% (active)
17,COc1ccc(-c2cc3c(c4c2ccn4C)C2CCC3C2)cn1 (centres undefined),3.78% (inactive)
18,COC(=O)CCSc1nccn1Cc1ccccc1,-11.6% (inactive)
19,CN(C)C(=O)N1CCNCC1,-11.2% (inactive)
20,COc1ccc(-c2[nH][nH]c(=O)c2NC(=O)c2ccc([N+](=O)[O-])cc2)cc1,-25% (inactive)
